This is a sample that favours compounds with a hit; in the whole collection about 2.3% have one here.
TMEM16A act = activators or potentiators of mouse TMEM16A chloride channel; Q8BHY3; HEK293 TMEM16A/YFP-H148Q/I152L, iodide quench fluorescence; hits give low values; B-score at 10 µM; hit rate 0.3% among 340,000; AID 623877;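 active means fluorescence-ratio B-score plate-corrected deviation score at least 3 library SD below zero, with starting fluorescence score within 5 deviations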;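 further: channel opened by trigger with iodide after compound preincubation; score built on the fluorescence ratio of max minus min over baseline; more negative score means more quench and so TMEM16A activation or potentiation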
Target sequence (Q8BHY3 whole entry, looked up): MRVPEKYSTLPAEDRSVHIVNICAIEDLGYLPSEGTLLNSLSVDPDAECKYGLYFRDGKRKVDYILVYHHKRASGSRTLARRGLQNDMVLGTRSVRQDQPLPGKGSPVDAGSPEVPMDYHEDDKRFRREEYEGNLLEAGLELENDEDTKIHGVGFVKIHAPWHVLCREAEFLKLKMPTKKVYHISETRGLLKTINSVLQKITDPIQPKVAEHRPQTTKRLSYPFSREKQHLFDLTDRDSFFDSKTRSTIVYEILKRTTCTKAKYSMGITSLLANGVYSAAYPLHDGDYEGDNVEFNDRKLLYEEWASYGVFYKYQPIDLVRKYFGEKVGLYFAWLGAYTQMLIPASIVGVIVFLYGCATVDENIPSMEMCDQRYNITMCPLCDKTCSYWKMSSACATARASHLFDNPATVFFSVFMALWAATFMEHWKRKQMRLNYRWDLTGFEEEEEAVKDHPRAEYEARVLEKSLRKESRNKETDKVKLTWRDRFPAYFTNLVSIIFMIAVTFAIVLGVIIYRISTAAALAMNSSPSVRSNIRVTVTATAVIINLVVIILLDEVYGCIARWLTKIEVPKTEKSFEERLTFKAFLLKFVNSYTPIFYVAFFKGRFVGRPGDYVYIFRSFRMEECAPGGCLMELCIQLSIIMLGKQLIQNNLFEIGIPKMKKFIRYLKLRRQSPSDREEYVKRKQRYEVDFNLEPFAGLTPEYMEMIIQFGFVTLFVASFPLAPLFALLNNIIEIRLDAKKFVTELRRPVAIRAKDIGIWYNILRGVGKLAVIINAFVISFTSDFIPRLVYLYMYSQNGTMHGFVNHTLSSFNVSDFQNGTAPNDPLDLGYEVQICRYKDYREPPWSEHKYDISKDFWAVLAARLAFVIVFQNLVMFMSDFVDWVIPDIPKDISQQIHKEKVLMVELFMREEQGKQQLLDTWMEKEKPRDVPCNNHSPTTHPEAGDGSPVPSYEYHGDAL
TMEM16A inh = inhibitors of mouse TMEM16A calcium-activated chloride channel | Q8BHY3 | HEK293 TMEM16A/YFP iodide influx fluorescence, ionomycin | normalized B-score (activity score, 25-100; higher = stronger inhibition) at 10 µM | hit rate 1.2% among 310,000 | AID 588511;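 active means ratio plate-corrected score three or more library SD toward inhibition, starting fluorescence score within five deviations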;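 further: score derived from kinetic fluorescence span divided by baseline fluorescence per well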
CHT allo act = allosterically activates the human high affinity choline transporter. CHT-expressing cells, membrane potential dye, choline EC20; hits give high values; LV-AA mutant CHT in HEK293 cells. hit rate 0.49% among 310,000. Q9GZV3. AID 488977. B-score at 10 µM;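 active means initial fluorescence not abnormally high and integrated response B-score, plate-corrected, over 3 SD above library mean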
CHT inh = inhibits the human high affinity choline transporter; B-score at 10 µM; Q9GZV3; AID 488975; CHT-expressing cells, membrane potential dye, choline response; hits give low values; hit rate 0.86% among 310,000;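 active means B-score over 3 SD under the library average, and starting fluorescence ratio not unusually high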;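 further: choline stimulus applied at its EC90 after an EC20 pre-addition; B-score computed on integrated fluorescence ratio after choline addition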
Numbers without * were called inactive; i = inactive; · = not tested or not shown.

SMILES	TMEM16A act	TMEM16A inh	CHT allo act	CHT inh
CC(=O)C(Cc1ccccc1)NC(=O)CN1c2cccc3cccc(c23)S1(=O)=O (configuration not stated)	-9.8*	·	·	·
CC(C)Cc1nc2oc3c(NCC(C)O)ncnc3c2c2c1CCCC2 (configuration not stated)	i	i	i	-7.6*
CCOC(OCC)c1nc(N)[nH]c(=O)c1CCCCc1ccccc1	i	·	·	·
C=CCNC(=O)C1CC(=O)N(c2ccc(Br)cc2)C1 (configuration not stated)	i	i	i	i
CC(C)C(NC(=O)CN(c1ccc2c(c1)OCCO2)S(=O)(=O)c1ccccc1)C(C)C	i	i	i	i
COc1ccccc1C(=O)NC(CCSC)C(=O)OCC(=O)NC(=O)NCc1ccco1 (configuration not stated)	-24*	i	i	i
CCCCc1ccc(NC=C2C(=O)OC3(CCCCC3)OC2=O)cc1	-19*	i	i	i
Cc1[nH]c2ccccc2c1/C=N/NC(=O)c1cccc([N+](=O)[O-])c1	i	i	i	i
O=C(c1ccc2ccccc2c1)C1CCCN(C(=O)c2cnccn2)C1 (configuration not stated)	-4.6*	i	i	i
Cc1cccc(Cn2c(N3CCN(CCO)CC3)nc3c2c(=O)[nH]c(=O)n3C)c1	i	i	i	i
CCOC(=O)C1CCN(C(=O)COC(=O)CNC(=O)c2ccc(C(C)(C)C)cc2)CC1	i	·	·	·
O=c1cc(C(F)(F)F)nc(SCc2cccc3ccccc23)[nH]1	i	25*	i	i
Cc1ccccc1CNC(=O)Nc1ccc(Cl)cc1	i	i	i	i
COc1ccc(/C=N/NC(=O)c2cc(Br)ccc2O)cc1Cn1cc(Cl)cn1	i	100*	i	i
CC1(C)Cc2c(sc3ncn(N)c(=N)c23)CO1	i	i	i	i
Cc1cccc2c3c([nH]c12)CCN(C)C3	i	i	i	-5.8*
O=C(Nc1ccc(Cl)c(S(=O)(=O)N2CCOCC2)c1)c1ccc(OCC2CCCO2)cc1 (configuration not stated)	i	100*	i	i
O=C(/C(N=Nc1cccc(C(F)(F)F)c1)=C(/O)c1cccs1)C(F)(F)F	i	100*	i	i
COc1ccc(OC)c(NC(=O)COc2ccc3c(c2)CCC3)c1	i	·	·	·
CCOc1ccc(C(=O)N[C@H](C(=O)NNC(=O)c2cccs2)C(C)C)cc1	i	·	·	·
O=C(CSc1nnnn1C1CC2CCC1C2)Nc1ccnc2ccccc12 (configuration not stated)	i	100*	i	i
CCN1C[C@@H]2[C@@H]3C(=O)N(Cc4ccccc4)C(=O)[C@@H]3[C@](C)(C1=O)N2C(=O)c1ccc(C)cc1	i	·	·	·
COc1ccc(CNC(=O)[C@H](C)NC(=O)C2CCN(S(=O)(=O)c3ccc(F)cc3)CC2)cc1	i	i	i	i
CCOC(=O)C1CCN(S(=O)(=O)c2ccc3c(c2)CC(C)N3C(=O)C2CCC2)CC1 (configuration not stated)	i	25*	i	i
CC(C)CCNC(=O)CCCOc1ccccc1	-4.6*	i	i	i
SMILES	TMEM16A act	TMEM16A inh	CHT allo act	CHT inh
C/C(=N\NC(=O)c1ccc(-n2cnnn2)cc1)c1ccc(Cl)cc1	i	·	·	·
CC(C)(C)c1ccc(C(=O)NC(=S)NNC(=O)COc2ccccc2)cc1	-4.6*	100*	i	-5.1*
Cc1cc(C)cc(N(CCC#N)C(=O)COC(=O)Cn2[nH]c(=O)c3ccccc3c2=O)c1	i	·	·	·
COc1ccc(OC)c2cc3ccccc3cc12	-8.3*	·	·	·
COc1ccc(S(=O)(=O)N2CCCCC2)cc1NS(=O)(=O)c1ccc(CNC(C)=O)cc1	i	·	·	·
S=C(S)N1CCCC1	i	100*	i	i
Cc1ccc(C)c(N2N=C(C(=O)Nc3cccc(S(=O)(=O)N4CCCCC4)c3)CCC2=O)c1	i	·	·	·
COc1ccc(CCC(=O)Nc2cc(S(=O)(=O)N3CCOCC3)ccc2OC(C)C)cc1	i	·	·	·
Cc1cccc(N2CCN(CC(=O)Nc3ccc(S(=O)(=O)N4CCOCC4)cc3)CC2)c1C	i	25*	i	i
Cc1ccc(NC(=O)COC(=O)C2CCC2)cc1S(=O)(=O)N1CCOCC1	i	·	·	·
CCOC(=O)c1sc2nc(CSc3ccccc3)nc(N3CCC(C(N)=O)CC3)c2c1C	-5.8*	i	i	i
O=C(CSc1nc2ncccc2[nH]1)Nc1ccccc1-c1ccccc1	i	i	i	i
O=C(CCC(=O)N(CC(=O)NC1CCCC1)Cc1ccc(F)cc1)Nc1nccs1	i	i	i	i
CN(C(=O)c1ccc(C#N)cc1)c1nnc(-c2cnccn2)s1	-5.2*	i	i	i
O=C(CNC(=O)c1ccc(Br)o1)Nc1cccc(S(=O)(=O)N2CCCC2)c1	i	i	i	i
Cc1ccc(NC(=O)CNCc2ccccc2Cl)cc1S(=O)(=O)N(C)C	i	i	i	i
COC(=O)c1ccc2c(c1)C(C)(C)C(/C=C/c1ccc(O)cc1)=[N+]2C	i	i	6.5*	i
CN(CCNC(=O)c1c[nH]c2c1ccc1ccccc12)CCNC(=O)c1c[nH]c2c1ccc1ccccc12	i	·	·	·
CSc1nnc(N2C(=O)C(O)=C(C(=O)c3ccco3)C2c2ccccc2F)s1 (configuration not stated)	-4.8*	i	i	i
COC(=O)c1cn(CCOc2ccccc2)c2ccccc12	i	i	i	i
C[C@H](CO)N1C[C@H](C)[C@@H](CN(C)CC2CCCCC2)Oc2ccc(NC(=O)Cn3cnnn3)cc2C1=O	i	·	·	·
N#Cc1nc(Cc2cccc3ccccc23)oc1N1CCCCC1	-23*	100*	i	i
CCCSc1nc2sc3c(c2c(=O)[nH]1)CCN(Cc1ccccc1)C3	-5.6*	i	i	i
C[C@@H]1C(NC(=O)c2ccccc2)CC2CC1C2(C)C (some centres not stated)	i	i	i	-5*
Cc1cc2nc3c(=O)[nH]c(=S)[nH]c3nc2cc1NC(=O)C(F)(F)F	-5.2*	i	i	i
CC(=O)c1cccc(NC(=O)c2ccc3c(c2)C(=O)N(Cc2cccnc2)C3=O)c1	i	i	i	i
Cn1cc(C(c2ccccc2OCC(=O)O)c2cn(C)c3ccccc23)c2ccccc21	i	25*	i	i
COC(=O)c1ccc2c(c1)NC(=O)C(N1CCOCC1)S2 (configuration not stated)	i	i	i	i
COc1cc([N+](=O)[O-])ccc1NC(=S)NNC(=O)c1ccc2c(c1)OCO2	i	100*	i	-5.7*

Screening data (PubChem BioAssay)
